VACV mCherry inh = qHTS for Stage-Specific Inhibitors of Vaccinia Orthopoxvirus: mCherry Reporter Primary qHTS; Vaccinia virus mCherry reporter infection, fluorescence; Potency, µM (series often up to 36.5 µM), inactives show at the top dose activity change, negative = inhibition, actives largely listed as inhibitors; hit rate 0.63% among 310,000; AID 720579, 2013; calls by dose curve; tested in A549 cells; further: on the % scale 0 is the no-effect control and ±100 the full control effect; nearly all actives have a fitted effect of over 35% in size
Pf growth 48h = Primary qHTS for delayed death inhibitors of the malarial parasite plastid, 48 hour incubation; hit rate 5.9% among 310,000; Potency, µM (titrated, usually from 28.7 µM), for the others: top-dose activity change, negative = inhibition, hits mostly inhibitors; P. falciparum luciferase growth in erythrocytes, 48 h; further: on the % scale 0 is the no-effect control and ±100 the full control effect
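Erythrocytes infected with P. falciparum carrying an integrated firefly luciferase reporter (2% hematocrit, 0.1% parasitemia final) were exposed to compounds in RPMI 1640 with 0.5% Albumax at 37 C, 5% CO2. Growth inhibition was scored as reduced luminescence.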
HCV inhibitor = qHTS Assay for Inhibitors of Hepatitis C Virus (HCV) | Huh7.5.1 HCVcc-Cre infection, luciferase reporter, 44 h | Potency, µM (top dose mostly 41.8 µM), inactives show top-dose activity change, negative = inhibition, hits mostly inhibitors | hit rate 3.4% among 340,000; further: on the % scale 0 is the no-effect control and ±100 the full control effect
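Antiviral activity was scored by luciferase reporter output from cells infected with HCVcc-Cre (~0.5 moi) in presence of compound, 44 h infection period, cells seeded 1,000/well 4 h prior.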
Vaccinia Venus = qHTS for Stage-Specific Inhibitors of Vaccinia Orthopoxvirus: Venus Reporter Primary qHTS; Vaccinia virus Venus reporter expression, fluorescence; Potency, µM (titrated, usually from 36.5 µM), inactives show at the highest dose activity change, negative = inhibition, hits mostly inhibitors; hit rate 0.46% among 330,000; AID 720580, 2013; calls by dose curve; tested in A549 cells; further: on the % scale 0 is the no-effect control and ±100 the full control effect; nearly all actives have a fitted effect of over 30% in size
Pf growth 96h = Primary qHTS for delayed death inhibitors of the malarial parasite plastid, 96 hour incubation | P. falciparum luciferase reporter growth, 96 h | Potency, µM (top dose mostly 28.7 µM), for inactives: at the highest dose activity change, negative = inhibition, hits mostly inhibitors | hit rate 6.9% among 320,000; further: on the % scale 0 is the no-effect control and ±100 the full control effect
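Readout is luminescence from an integrated firefly luciferase in P. falciparum. Red cells, 2% hematocrit and 0.05% parasitemia final, were cultured with compound through two parasite generations (96 hours) at 37 C, 5% CO2.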
NS1 function inh = qHTS Assay for Inhibitors of Influenza NS1 Protein Function. hit rate 0.4% among 270,000. Potency, µM (top dose mostly 46.1 µM), inactives show at the highest dose activity, positive = more growth; calls by dose curve; further: actives are rising curves; nearly all actives have a fitted effect of over 50% in size
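Compounds were scored for reversing the slow growth caused by influenza A NS1 in S. cerevisiae, measured by optical density at 600 nm. Assay medium contained 2% galactose at pH 6.0; NS1-free yeast of the same strain were the positive control.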
The depositor's hits bear a star; i = inactive; u = inconclusive; x = not tested or not shown; [ ] = remark or other dose. Most compounds without a hit are left out; they make up all but 11% or so of the library. Unless noted, the call rests on the fitted dose curve; in most records, active means well fitted inhibition curve with a large enough effect; inconclusive means small, poorly fitted or top-dose-only effect, or another doubt; inactive means no such curve, though single readings can be large or run the other way. Potency means the concentration at half of the fitted maximal effect.

SMILES	VACV mCherry inh	Pf growth 48h	HCV inhibitor	Vaccinia Venus	Pf growth 96h	NS1 function inh
CC(=O)NC1C(=O)N(CCc2ccccc2)c2ccc(Br)cc21 (configuration not stated)	i	x	-16.3%	-3.0%	1.85µM*	29.2%
Cc1ccccc1NC(=O)N1CCCC1C(=O)NCc1cccs1 (configuration not stated)	x	16.3%	26.2%	-0.8%	u	2.2%
COc1ccc(C(CNC(=O)c2ccc(NS(=O)(=O)c3ccccc3)cc2)N2CCOCC2)cc1 (configuration not stated)	-8.8%	u	0.6%	9.1%	u	x
CCCN1C(=O)c2cc(C(=O)NC3CCCC3)ccc2C1O (configuration not stated)	-3.3%	x	-2.7%	-16.0%	u	-0.3%
CC(C)Cc1nc(SCC(=O)N2CCCCC2)c2c(=O)n(C)c(=O)n(C)c2n1	x	9.9%	25.1µM*	x	52.8%	0.0%
N/C(=N\OC(=O)c1ccc2c(c1)OCO2)c1cccc(Br)c1	-6.9%	36.0%	13.2%	3.7%	1.2%	-68.4%
O=[N+]([O-])c1ccc([As](=O)(O)O)cc1	x	3.01µM*	x	x	1.69µM*	x
CC1CCCCC1NC(=O)NC(=O)COC(=O)c1nccnc1N (configuration not stated)	-13.4%	x	7.0%	-2.3%	x	x
Cc1cccc(OCCn2c(=O)sc3ccccc32)c1	x	48.9%	u	-27.0%	-9.5%	-18.0%
CCCOc1ccc(NC(=O)CC2C(=O)N(C)C(=S)N2Cc2cccs2)cc1 (configuration not stated)	-5.3%	11.7µM*	u	-19.9%	u	-7.1%
COC(=O)C1C(O)C(C)C(O)C(C)(O)/C=C\C=C(/C)C(=O)Nc2c(C)c(OC(C)=O)c3c(c2O)C(=O)C(C)=C2OCOC(=C23)/C(C)=C/C(C)(O)C(O)C(C)C1O (configuration not stated)	-19.4%	2.94µM*	-0.8%	-4.0%	u	7.2%
CC(C)Cn1c(N)c(C(=O)COC(=O)c2ccc3c(c2)OCCO3)c(=O)n(C)c1=O	x	u	7.08µM*	x	u	-1.6%
COc1ccc([C@@H]2[C@@H]3C(=O)N(C(C)(C)C)C(=O)[C@@H]3[C@]3(C)C(=O)N(c4ccc(C(F)(F)F)cc4)C(=O)N23)cc1	i	u	11.0%	-13.5%	u	-14.9%
CC(C)=CCC[C@](C)(O)C1CC[C@]2(C)C1C(O)CC1[C@@]3(C)CCC(O)C(C)(C)C3C(O[C@@H]3OC(CO)C(O)C(O)C3O[C@@H]3OC(C)C(O)C(O)C3O)C[C@]12C (some centres not stated)	-1.7%	x	u	-8.1%	x	x
CCCCCNc1nc2ccccc2nc1NS(=O)(=O)c1cccs1	x	-6.8%	9.3%	-11.9%	x	-4.7%
O=C(NCc1nc2ccccc2[nH]1)C1=C[C@@H](c2ccccc2)C[C@@H](OCCCCO)O1	-9.9%	0.0033µM*	0.0%	-11.3%	-22.4%	0.8%
CCCOc1cccc(-c2cc(C(=O)N/N=C/c3ccccn3)c3ccccc3n2)c1	u	11.7µM*	u	-6.7%	9.28µM*	-42.5%
CCN1C(=O)[C@H]2[C@@H](c3ccc(-c4ccccc4)cc3)N[C@@](CC(C)C)(C(=O)OC)[C@H]2C1=O	-2.1%	8.28µM*	0.7%	-11.7%	9.28µM*	x
Cc1n[nH]c(C)c1S(=O)(=O)N1CCc2ccccc21	-0.6%	u	17.0%	-14.5%	-20.8%	-2.5%
Cc1ccc(NC(=O)c2cccs2)cc1[N+](=O)[O-]	-14.1%	27.3%	7.94µM*	-16.3%	u	-51.6%
CCOC(=O)C(NC(=O)Nc1ccc(F)cc1F)(Oc1ccccc1)C(F)(F)F (configuration not stated)	-1.7%	-27.2%	25.5%	-1.3%	45.7%	9.8%
COc1ccc(Br)cc1C1=CC(=O)C[C@H](c2ccc(F)cc2)C1	-13.7%	x	x	-24.5%	x	x
O=C(COC(=O)c1ccc(S(=O)(=O)N2CCCCC2)cc1)NC1CCCCC1	-5.5%	x	x	-16.4%	x	x
CCCCCCCCCCOC(=O)C[N+](C)(C)C/C=C(/C)Cl	x	u	6.6%	x	2.33µM*	-1.6%
CC1(C)Cc2c(C#N)c(SCCC#N)nc(N3CCOCC3)c2CS1	x	u	u	x	4.65µM*	-2.8%
SMILES	VACV mCherry inh	Pf growth 48h	HCV inhibitor	Vaccinia Venus	Pf growth 96h	NS1 function inh
CCN(CC)C(=O)CSc1nnc(-c2c[nH]c3ccccc23)o1	x	u	11.5%	x	0.465µM*	18.5%
Cn1nnnc1Sc1ncnc2scc(-c3cccc(F)c3)c12	x	4.65µM*	x	x	u	x
O=C(COc1ccccc1-c1ccccc1)NCc1cccc(Cl)c1	-18.6%	u	u	-9.2%	13.1µM*	4.4%
O=C(O)c1ccc(N/N=C/c2ccc(-c3cc(Cl)ccc3Cl)o2)cc1	x	85.4%	6.0%	x	-2.1%	1.8%
Cc1cc([N+](=O)[O-])cc(C)c1OCC(=O)N/N=C/c1ccc(OC(=O)c2ccccc2Br)cc1	-3.6%	3.3%	u	-7.4%	10.4µM*	10.3%
c1ccc(CCCc2nc(-c3cccnc3)no2)cc1	i	4.9%	3.5%	-7.3%	u	-17.1%
CC(Oc1ccc(Cl)cc1Cl)C(=O)Nc1ccc(N2CCN(C)CC2)cc1 (configuration not stated)	-12.3%	13.1µM*	u	-11.3%	69.2%	-0.7%
COc1ccc([C@@H]2[C@@H]3C(=O)N(C(C)(C)C)C(=O)[C@@H]3[C@]3(Cc4ccc(Cl)cc4)C(=O)N(c4ccc(C)cc4)C(=O)N23)cc1	i	13.1µM*	2.8%	-16.2%	6.57µM*	x
COc1ccc(Nc2cc(C(=O)NCc3ccccn3)c3ccccc3n2)c(OC)c1	x	33.3%	x	x	13.1µM*	x
COc1ccc(Oc2cn[nH]c2-c2ccc(OCC(=O)NN)cc2O)cc1	x	2.1%[0.00184 µM]	5.7%	x	u	u
CCCn1c(=S)[nH]c2cc(C(=O)N3CCN(C(=O)OCC)CC3)ccc2c1=O	i	13.9%	-16.1%	-9.4%	u	-9.8%
CCCCn1c(CNC(=O)c2cccs2)nc2ccccc21	i	5.22µM*	-15.2%	-10.3%	2.08µM*	-7.5%
COc1ccc(CCNC(=O)C(C)n2c(=O)cc(-c3ccccc3)c3c(C)nn(C)c32)cc1OC (configuration not stated)	-9.1%	x	x	0.9%	x	x
CC(C)(C)c1ccc(S(=O)(=O)N2C=CC(C(F)(F)F)=NCC2)cc1	-16.3%	5.7%	10.7%	-15.6%	x	14.6%
CC1CCCN(S(=O)(=O)c2ccc(C(=O)Nc3nnc(-c4ccco4)o3)cc2)C1 (configuration not stated)	-14.0%	11.7µM*	u	-29.8%	u	-8.9%
O=C(C1CCN(S(=O)(=O)c2cnc[nH]2)CC1)N1CCc2ccccc2C1	-16.4%	14.1%	12.8%	-10.0%	4.2%	5.6%
CCOC(=O)c1cccc(P(=O)(C(C)(C)C)C(C)(C)C)c1	i	-12.5%	3.4%	-6.7%	-28.9%	-6.5%
Cc1cc(C)c2nc(-n3nc(C)cc3N)cc(C)c2c1	-16.2%	204.5%	u	-9.9%	99.5%	21.9%
Cc1ccc(C(=O)c2cnc3ccccc3c2-c2ccccc2)cc1	x	13.1µM*	u	x	10.4µM*	-44.6%
CC1(C)Cc2c(C#N)c(SCCO)nc(N3CCOCC3)c2CO1	-22.6%	u	u	-17.7%	u	1.4%
O=[N+]([O-])c1ccc(-n2nnnc2CN2CCCCC2)cc1	i	10.4%	-2.3%	0.6%	-1.9%	-2.6%
